Assays:
Experiment in all cases: SPOT peptide array binding signal intensity (averaged, normalized) (arbitrary units (background-subtracted, floor 0; scale differs between SH3 domains)); higher = stronger binding of the SH3 domain to the peptide
[1] = molecular target: SpBzz1-D2
Procedure, shortened: (§1)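 Detection of bound protein relied on anti-GST antibody, an HRP anti-mouse secondary and luminol, with imaging and quantification in Genespotter. The bound protein was GST-fused SH3 domains from four yeast species, incubated at 10 μg/ml overnight at 4°C in TBS-based blocking buffer on cellulose membranes carrying synthetic 15-mer peptides with cysteines replaced by serines. Binding signal is normalized, background-subtracted spot intensity averaged over replicates, in arbitrary units that differ between domains.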

[2] = molecular target: SpCyk3
Procedure, shortened: as §1

[3] = molecular target: SpHof1
Procedure, shortened: as §1

[4] = molecular target: SpHof1-2
Procedure, shortened: as §1

[5] = molecular target: SpHof1-3
Procedure, shortened: as §1

[6] = molecular target: SpHse1
Procedure, shortened: as §1

[7] = molecular target: SpLsb1
Procedure, shortened: as §1

[8] = molecular target: SpLsb4
Procedure, shortened: as §1

[9] = molecular target: SpMyo1
Procedure, shortened: as §1

[10] = molecular target: SpNbp2
Procedure, shortened: as §1

[11] = molecular target: SpPex13
Procedure, shortened: as §1

[12] = molecular target: SpRvs167
Procedure, shortened: as §1

[13] = molecular target: SpSla1-D1-D2
Procedure, shortened: as §1

[14] = molecular target: SpSla1-D3
Procedure, shortened: as §1

[15] = molecular target: AgAbp1
Procedure, shortened: as §1

[16] = molecular target: AgBbc1
Procedure, shortened: as §1

[17] = molecular target: AgBem1-D1
Procedure, shortened: as §1

[18] = molecular target: AgBzz1-D1
Procedure, shortened: as §1

[19] = molecular target: AgBzz1-D2
Procedure, shortened: as §1

[20] = molecular target: AgCyk3
Procedure, shortened: as §1

[21] = molecular target: AgFus1
Procedure, shortened: as §1

[22] = molecular target: AgHof1
Procedure, shortened: as §1

[23] = molecular target: AgHse1
Procedure, shortened: as §1

[24] = molecular target: AgLsb1
Procedure, shortened: as §1

[25] = molecular target: AgLsb4
Procedure, shortened: as §1

[26] = molecular target: AgMyo5
Procedure, shortened: as §1

[27] = molecular target: AgNbp2
Procedure, shortened: as §1

[28] = molecular target: AgRvs167
Procedure, shortened: as §1

[29] = molecular target: AgSho1
Procedure, shortened: as §1

[30] = molecular target: AgSla1-D1-D2
Procedure, shortened: as §1

[31] = molecular target: AgSla1-D3
Procedure, shortened: as §1

[32] = molecular target: CaAbp1-D1
Procedure, shortened: as §1

[33] = molecular target: CaAbp1-D2
Procedure, shortened: as §1

[34] = molecular target: CaBbc1
Procedure, shortened: as §1

[35] = molecular target: CaBem1-D1
Procedure, shortened: as §1

[36] = molecular target: CaBzz1-D1
Procedure, shortened: as §1

[37] = molecular target: CaBzz1-D2
Procedure, shortened: as §1

[38] = molecular target: CaCyk3
Procedure, shortened: as §1

[39] = molecular target: CaFus1
Procedure, shortened: as §1

[40] = molecular target: CaHof1
Procedure, shortened: as §1

[41] = molecular target: CaHse1
Procedure, shortened: as §1

[42] = molecular target: CaLsb1
Procedure, shortened: as §1

[43] = molecular target: CaLsb4
Procedure, shortened: as §1

[44] = molecular target: CaMyo5
Procedure, shortened: as §1

[45] = molecular target: CaNbp2
Procedure, shortened: as §1

[46] = molecular target: CaRvs167
Procedure, shortened: as §1

[47] = molecular target: CaRvs167-3
Procedure, shortened: as §1

[48] = molecular target: CaSho1
Procedure, shortened: as §1

[49] = molecular target: CaSla1-D1-D2
Procedure, shortened: as §1

[50] = molecular target: CaSla1-D3
Procedure, shortened: as §1

[51] = molecular target: ScAbp1
Procedure, shortened: as §1

[52] = molecular target: ScBbc1
Procedure, shortened: as §1

[53] = molecular target: ScBem1-D1
Procedure, shortened: as §1

[54] = molecular target: ScBzz1-D1
Procedure, shortened: as §1

[55] = molecular target: ScBzz1-D2
Procedure, shortened: as §1

[56] = molecular target: ScCyk3
Procedure, shortened: as §1

[57] = molecular target: ScFus1
Procedure, shortened: as §1

[58] = molecular target: ScHof1
Procedure, shortened: as §1

[59] = molecular target: ScHse1
Procedure, shortened: as §1

[60] = molecular target: ScLsb1
Procedure, shortened: as §1

[61] = molecular target: ScLsb2
Procedure, shortened: as §1

[62] = molecular target: ScLsb3
Procedure, shortened: as §1

[63] = molecular target: ScLsb4
Procedure, shortened: as §1

[64] = molecular target: ScMyo3
Procedure, shortened: as §1

[65] = molecular target: ScMyo5
Procedure, shortened: as §1

[66] = molecular target: ScNbp2
Procedure, shortened: as §1

[67] = molecular target: ScPex13
Procedure, shortened: as §1

[68] = molecular target: ScRvs167
Procedure, shortened: as §1

[69] = molecular target: ScSho1
Procedure, shortened: as §1

[70] = molecular target: ScSla1-D1-D2
Procedure, shortened: as §1

[71] = molecular target: ScSla1-D3
Procedure, shortened: as §1

[72] = molecular target: SpAbp1-D1
Procedure, shortened: as §1

[73] = molecular target: SpBbc1
Procedure, shortened: as §1

[74] = molecular target: SpBzz1-D1
Procedure, shortened: as §1

With KNPRRQLQIPRQQPS the “SPOT peptide array binding signal intensity” value [1] was 0.5, the “SPOT peptide array binding signal intensity” value [2] was 1 and the “SPOT peptide array binding signal intensity” value [3] was 126. The “SPOT peptide array binding signal intensity” value [4] was 11.5, the “SPOT peptide array binding signal intensity” value [5] was 266 and the “SPOT peptide array binding signal intensity” value [6] was 260. The “SPOT peptide array binding signal intensity” value [7] was 54.2, the “SPOT peptide array binding signal intensity” value [8] was 129 and the “SPOT peptide array binding signal intensity” value [9] was 2. The “SPOT peptide array binding signal intensity” value [10] was 53, the “SPOT peptide array binding signal intensity” value [11] was 5 and the “SPOT peptide array binding signal intensity” value [12] was 16.7. The “SPOT peptide array binding signal intensity” value [13] was 3.5 and the “SPOT peptide array binding signal intensity” value [14] was 2.

In the case of IHTRRPSSTSQYLIR, the “SPOT peptide array binding signal intensity” value [15] is reported as 235, the “SPOT peptide array binding signal intensity” value [16] is reported as 354 and the “SPOT peptide array binding signal intensity” value [17] is reported as 254. The “SPOT peptide array binding signal intensity” value [18] was 73.5, the “SPOT peptide array binding signal intensity” value [19] was 58.5 and the “SPOT peptide array binding signal intensity” value [20] was 4. For the same binder, the “SPOT peptide array binding signal intensity” value [21] was 406, the “SPOT peptide array binding signal intensity” value [22] was 44.2 and the “SPOT peptide array binding signal intensity” value [23] was 202. The “SPOT peptide array binding signal intensity” value [24] was 242, the “SPOT peptide array binding signal intensity” value [25] was 32 and the “SPOT peptide array binding signal intensity” value [26] was 194. The “SPOT peptide array binding signal intensity” value [27] was 106, the “SPOT peptide array binding signal intensity” value [28] was 1.33 and the “SPOT peptide array binding signal intensity” value [29] was 22.5. The “SPOT peptide array binding signal intensity” value [30] was 44, the “SPOT peptide array binding signal intensity” value [31] was 11.8 and the “SPOT peptide array binding signal intensity” value [32] was 732. The “SPOT peptide array binding signal intensity” value [33] was 571, the “SPOT peptide array binding signal intensity” value [34] was 415 and the “SPOT peptide array binding signal intensity” value [35] was 43. The “SPOT peptide array binding signal intensity” value [36] was 249, the “SPOT peptide array binding signal intensity” value [37] was 267 and the “SPOT peptide array binding signal intensity” value [38] was 17. For the same binder, the “SPOT peptide array binding signal intensity” value [39] was 699, the “SPOT peptide array binding signal intensity” value [40] was 0.5 and the “SPOT peptide array binding signal intensity” value [41] was 110. The “SPOT peptide array binding signal intensity” value [42] was 22, the “SPOT peptide array binding signal intensity” value [43] was 150 and the “SPOT peptide array binding signal intensity” value [44] was 208. For the same binder, the “SPOT peptide array binding signal intensity” value [45] was 94.5, the “SPOT peptide array binding signal intensity” value [46] was 19.7 and the “SPOT peptide array binding signal intensity” value [47] was 69.5. For the same binder, the “SPOT peptide array binding signal intensity” value [48] was 369, the “SPOT peptide array binding signal intensity” value [49] was 126 and the “SPOT peptide array binding signal intensity” value [50] was 15.8. For the same binder, the “SPOT peptide array binding signal intensity” value [51] was 97.5, the “SPOT peptide array binding signal intensity” value [52] was 144 and the “SPOT peptide array binding signal intensity” value [53] was 40.5. The “SPOT peptide array binding signal intensity” value [54] was 50, the “SPOT peptide array binding signal intensity” value [55] was 50.5 and the “SPOT peptide array binding signal intensity” value [56] was 35. The “SPOT peptide array binding signal intensity” value [57] was 593, the “SPOT peptide array binding signal intensity” value [58] was 1 and the “SPOT peptide array binding signal intensity” value [59] was 465. The “SPOT peptide array binding signal intensity” value [60] was 3, the “SPOT peptide array binding signal intensity” value [61] was 162 and the “SPOT peptide array binding signal intensity” value [62] was 158. The “SPOT peptide array binding signal intensity” value [63] was 6.5, the “SPOT peptide array binding signal intensity” value [64] was 82 and the “SPOT peptide array binding signal intensity” value [65] was 243. The “SPOT peptide array binding signal intensity” value [66] was 267, the “SPOT peptide array binding signal intensity” value [67] was 10.8 and the “SPOT peptide array binding signal intensity” value [68] was 19.8. For the same binder, the “SPOT peptide array binding signal intensity” value [69] was 585, the “SPOT peptide array binding signal intensity” value [70] was 172 and the “SPOT peptide array binding signal intensity” value [71] was 14.5. The “SPOT peptide array binding signal intensity” value [72] was 826, the “SPOT peptide array binding signal intensity” value [73] was 60 and the “SPOT peptide array binding signal intensity” value [74] was 632. For the same binder, the “SPOT peptide array binding signal intensity” value [1] was 6.5, the “SPOT peptide array binding signal intensity” value [2] was 10 and the “SPOT peptide array binding signal intensity” value [3] was 51. For the same binder, the “SPOT peptide array binding signal intensity” value [4] was 10.5, the “SPOT peptide array binding signal intensity” value [5] was 669 and the “SPOT peptide array binding signal intensity” value [6] was 352. The “SPOT peptide array binding signal intensity” value [7] was 292, the “SPOT peptide array binding signal intensity” value [8] was 138 and the “SPOT peptide array binding signal intensity” value [9] was 138. For the same binder, the “SPOT peptide array binding signal intensity” value [10] was 96.5, the “SPOT peptide array binding signal intensity” value [11] was 10 and the “SPOT peptide array binding signal intensity” value [12] was 31.3. For the same binder, the “SPOT peptide array binding signal intensity” value [13] was 2 and the “SPOT peptide array binding signal intensity” value [14] was 6.

With KRRAPPPVPKKPSSR the “SPOT peptide array binding signal intensity” value [15] was 5310, the “SPOT peptide array binding signal intensity” value [16] was 1320 and the “SPOT peptide array binding signal intensity” value [17] was 274. The “SPOT peptide array binding signal intensity” value [18] was 2790, the “SPOT peptide array binding signal intensity” value [19] was 1090 and the “SPOT peptide array binding signal intensity” value [20] was 4. For the same binder, the “SPOT peptide array binding signal intensity” value [21] was 42.5, the “SPOT peptide array binding signal intensity” value [22] was 358 and the “SPOT peptide array binding signal intensity” value [23] was 332. For the same binder, the “SPOT peptide array binding signal intensity” value [24] was 650, the “SPOT peptide array binding signal intensity” value [25] was 374 and the “SPOT peptide array binding signal intensity” value [26] was 37. The “SPOT peptide array binding signal intensity” value [27] was 6190, the “SPOT peptide array binding signal intensity” value [28] was 106 and the “SPOT peptide array binding signal intensity” value [29] was 886. For the same binder, the “SPOT peptide array binding signal intensity” value [30] was 107, the “SPOT peptide array binding signal intensity” value [31] was 1230 and the “SPOT peptide array binding signal intensity” value [32] was 5770. The “SPOT peptide array binding signal intensity” value [33] was 7000, the “SPOT peptide array binding signal intensity” value [34] was 2030 and the “SPOT peptide array binding signal intensity” value [35] was 95. For the same binder, the “SPOT peptide array binding signal intensity” value [36] was 7240, the “SPOT peptide array binding signal intensity” value [37] was 4490 and the “SPOT peptide array binding signal intensity” value [38] was 458. The “SPOT peptide array binding signal intensity” value [39] was 308, the “SPOT peptide array binding signal intensity” value [40] was 0.75 and the “SPOT peptide array binding signal intensity” value [41] was 1600. The “SPOT peptide array binding signal intensity” value [42] was ≤ 0, the “SPOT peptide array binding signal intensity” value [43] was 2400 and the “SPOT peptide array binding signal intensity” value [44] was 4.75.
